Calls of active or inactive are those of the source. Rule for the calls: active = hit-call score of the fitted dose curve at least 0.9, where 1 is the maximum; inactive = score below 0.9.
How the values were obtained:
Conditions in all cases: mRNA level, 48 h; actives raise or lower the signal
[1] = read-out: Lipase C (LIPC), LIPC (gene 3990); assay: LTEA_HepaRG_LIPC: Life Technologies and Expression Analysis (LTEA) Assay for Lipase C (LIPC) using HepaRG (AID 2283514)
Method in brief: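 HepaRG cells, 48 h after plating, treated in duplicate for 48 h in serum-free induction medium over 8 half-log concentrations from 100 uM, 0.5% DMSO. LIPC mRNA by TaqMan qRT-PCR normalized to ACTB/GAPDH/POLR2A; bidirectional fit versus DMSO.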

[2] = read-out: Lipoprotein lipase (LPL), LPL (gene 4023); assay: LTEA_HepaRG_LPL: Life Technologies and Expression Analysis (LTEA) Assay for Lipoprotein lipase (LPL) using HepaRG (AID 2283515)
Method in brief: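 Differentiated HepaRG cells, plated 48 h, then exposed 48 h in serum-free induction medium to 8 concentrations (top 100 uM, half-log steps) in 0.5% DMSO, duplicate. LPL mRNA measured by qRT-PCR, normalized to ACTB, GAPDH and POLR2A.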

[3] = read-out: MicroRNA 122 (MIR122), gene 406906; assay: LTEA_HepaRG_MIR122: Life Technologies and Expression Analysis (LTEA) Assay for MicroRNA 122 (MIR122) using HepaRG (AID 2283516); note: the transcript read is the microRNA miR-122
Method in brief: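 HepaRG plated 48 h, switched to serum-free induction medium, then treated in duplicate for 48 h (100 uM top, half-log steps, 0.5% DMSO vehicle). RNA isolated, qRT-PCR performed, concentration-response fitted both directions relative to DMSO.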

[4] = read-out: matrix metalloproteinase-10 (MMP10), MMP10 (gene 4319); assay: LTEA_HepaRG_MMP10: Life Technologies and Expression Analysis (LTEA) Assay for matrix metalloproteinase-10 (MMP10) using HepaRG (AID 2283517)
Method in brief: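 Differentiated HepaRG cells in serum-free induction medium exposed 48 h in duplicate to 8-point half-log series up to 100 uM in 0.5% DMSO. mRNA quantified by qRT-PCR, normalised to ACTB, GAPDH, POLR2A; bidirectional fit versus DMSO.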

[5] = read-out: matrix metalloproteinase-3 (MMP3), MMP3 (gene 4314); assay: LTEA_HepaRG_MMP3: Life Technologies and Expression Analysis (LTEA) Assay for matrix metalloproteinase-3 (MMP3) using HepaRG (AID 2283519)
Method in brief: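 HepaRG cells (~100,000/well) in serum-free induction medium were dosed in duplicate for 48 h with an 8-point half-log series from 100 uM, 0.5% DMSO. MMP3 mRNA was quantified by Fluidigm TaqMan qRT-PCR, normalized to three housekeeping genes.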

[6] = read-out: Paternally Expressed 10 (PEG10), PEG10 (gene 23089); assay: LTEA_HepaRG_PEG10: Life Technologies and Expression Analysis (LTEA) Assay for Paternally Expressed 10 (PEG10) using HepaRG (AID 2283520)
Method in brief: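 HepaRG, 48 h post-plating → serum-free induction medium → 48 h chemical exposure (duplicate, 8-pt, max 100 uM, half-log, 0.5% DMSO) → lysis in RLT → TaqMan qRT-PCR for PEG10, ACTB/GAPDH/POLR2A normalisation.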

[7] = read-out: Phosphatase and tensin (PTEN), PTEN (gene 5728); assay: LTEA_HepaRG_PTEN: Life Technologies and Expression Analysis (LTEA) Assay for Phosphatase and tensin (PTEN) using HepaRG (AID 2283523)
Method in brief: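 HepaRG cells, 48 h after plating, exposed in duplicate for 48 h in serum-free induction medium to 8 half-log concentrations up to 100 uM (0.5% DMSO). PTEN mRNA by qRT-PCR, normalized to ACTB, GAPDH, POLR2A; bidirectional fit versus DMSO.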

[8] = read-out: solute carrier (SLC22A1), SLC22A1 (gene 6580); assay: LTEA_HepaRG_SLC22A1: Life Technologies and Expression Analysis (LTEA) Assay for solute carrier (SLC22A1) using HepaRG (AID 2283524)
Method in brief: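 Differentiated human HepaRG cells in serum-free induction medium, exposed 48 h in duplicate to 8-point half-log series from 100 µM top in 0.5% DMSO. SLC22A1 mRNA by TaqMan qRT-PCR normalized to ACTB, GAPDH, POLR2A; bidirectional fit versus DMSO.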

[9] = read-out: Pyruvate Dehydrogenase Kinase 4 (PDK4), PDK4 (gene 5166); assay: LTEA_HepaRG_PDK4: Life Technologies and Expression Analysis (LTEA) Assay for Pyruvate Dehydrogenase Kinase 4 (PDK4) using HepaRG (AID 2283525)
Method in brief: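 HepaRG cells plated 48 h, then switched to serum-free induction medium and exposed in duplicate for 48 h to 8 half-log concentrations from 100 uM in 0.5% DMSO. PDK4 mRNA measured by qRT-PCR, normalized to ACTB, GAPDH and POLR2A; bidirectional fit versus DMSO.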

[10] = read-out: NAD(P)H dehydrogenase [quinone] 1 (NQO1), NQO1 (gene 1728); assay: LTEA_HepaRG_NQO1: Life Technologies and Expression Analysis (LTEA) Assay for NAD(P)H dehydrogenase [quinone] 1 (NQO1) using HepaRG (AID 2283526)
Method in brief: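 HepaRG, 48 h post-plating → serum-free induction medium → test chemical 48 h (duplicate, 100 uM top, half-log x8, 0.5% DMSO) → RNA isolation → qRT-PCR, ACTB/GAPDH/POLR2A normalization; bidirectional curve fit vs DMSO baseline.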

[11] = read-out: Nuclear factor erythroid 2-related factor 2 (Homo sapiens) (UniProt Q16236); assay: LTEA_HepaRG_NFE2L2: Life Technologies and Expression Analysis (LTEA) Assay for Nuclear factor erythroid 2-related factor 2 (NFE2L2) Transcription Factor using HepaRG (AID 2283527)
Method in brief: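 Differentiated human HepaRG cells, serum-free induction medium, exposed 48 h in duplicate to eight half-log concentrations up to 100 uM in 0.5% DMSO. NFE2L2 mRNA by Fluidigm TaqMan qRT-PCR, normalised to ACTB, GAPDH, POLR2A; bidirectional change versus DMSO.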

[12] = read-out: succinate dehydrogenase complex iron sulfur subunit B (SDHB), SDHB (gene 6390); assay: LTEA_HepaRG_SDHB: Life Technologies and Expression Analysis (LTEA) Assay for succinate dehydrogenase complex iron sulfur subunit B (SDHB) using HepaRG (AID 2283528)
Method in brief: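 SDHB transcript level read by TaqMan qRT-PCR, housekeeping-normalised (ACTB, GAPDH, POLR2A), after 48 h chemical treatment of plated HepaRG cells; eight concentrations top 100 uM, half-log steps, 0.5% DMSO, duplicates; fitted both directions against DMSO.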

[13] = read-out: Signal transducer and activator of transcription 3 (Homo sapiens) (UniProt P40763); assay: LTEA_HepaRG_STAT3: Life Technologies and Expression Analysis (LTEA) Assay for Signal transducer and activator of transcription (STAT3) using HepaRG (AID 2283529)
Method in brief: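 Differentiated HepaRG cells, serum-free induction medium, dosed 48 h in duplicate, 8 half-log concentrations from 100 uM in 0.5% DMSO. STAT3 mRNA by qRT-PCR, normalised to ACTB, GAPDH, POLR2A; bidirectional fit versus DMSO.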

[14] = read-out: solute carrier (SLCO1B1), SLCO1B1 (gene 10599); assay: LTEA_HepaRG_SLCO1B1: Life Technologies and Expression Analysis (LTEA) Assay for solute carrier (SLCO1B1) using HepaRG (AID 2283530)
Method in brief: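 Differentiated human HepaRG cells were exposed for 48 h in serum-free induction medium to eight half-log concentrations, top 100 uM, in 0.5% DMSO. SLCO1B1 mRNA was measured by qRT-PCR, normalized to ACTB, GAPDH and POLR2A, and fitted bidirectionally against DMSO.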

[15] = read-out: sulfotransferase 2A1 (SULT2A1), SULT2A1 (gene 6822); assay: LTEA_HepaRG_SULT2A1: Life Technologies and Expression Analysis (LTEA) Assay for sulfotransferase 2A1 (SULT2A1) using HepaRG (AID 2283531)
Method in brief: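 HepaRG human liver cells, 48 h exposure in serum-free induction medium to 8 half-log concentrations topping at 100 µM (0.5% DMSO), duplicate wells. SULT2A1 mRNA measured by TaqMan qRT-PCR, normalized to ACTB/GAPDH/POLR2A; bidirectional fit against DMSO.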

[16] = read-out: Transforming Growth Factor (TGFA), TGFA (gene 7039); assay: LTEA_HepaRG_TGFA: Life Technologies and Expression Analysis (LTEA) Assay for Transforming Growth Factor (TGFA) using HepaRG (AID 2283532)
Method in brief: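 Differentiated HepaRG cells exposed 48 hours in serum-free induction medium, 0.5% DMSO vehicle, 8-point half-log series from 100 uM, in duplicate. TGFA mRNA by TaqMan qRT-PCR, normalised to ACTB, GAPDH, POLR2A; bidirectional fit versus DMSO.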

[17] = read-out: Transforming Growth Factor (TGFB1), TGFB1 (gene 7040); assay: LTEA_HepaRG_TGFB1: Life Technologies and Expression Analysis (LTEA) Assay for Transforming Growth Factor (TGFB1) Transporter using HepaRG (AID 2283533)
Method in brief: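 Differentiated HepaRG cells exposed 48 hr in serum-free induction medium to eight half-log concentrations up to 100 uM (0.5% DMSO), duplicate; TGFB1 mRNA by TaqMan qRT-PCR normalised to ACTB, GAPDH, POLR2A; bidirectional fit against DMSO.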

[18] = read-out: Protein phosphatase 2A (PPP2R4), PTPA (gene 5524); assay: LTEA_HepaRG_PPP2R4: Life Technologies and Expression Analysis (LTEA) Assay for Protein phosphatase 2A (PPP2R4) using HepaRG (AID 2283522)
Method in brief: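 Readout is PPP2R4 transcript level by microfluidic qRT-PCR after 48 h chemical treatment of human HepaRG liver cells. Concentrations spanned 100 uM downward in half-log steps; gain or loss of signal was fitted relative to DMSO.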

[19] = read-out: Nuclear factor NF-kappa-B p105 subunit (Homo sapiens) (UniProt P19838); assay: LTEA_HepaRG_NFKB1: Life Technologies and Expression Analysis (LTEA) Assay for Nuclear Factor Kappa B Subunit 1 (NFKB1) using HepaRG (AID 2283521)
Method in brief: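 NFKB1 transcript was measured by TaqMan qRT-PCR on Fluidigm arrays, normalised to three housekeeping genes and fitted in both directions against 0.5% DMSO. HepaRG cells were dosed in duplicate for 48 h in serum-free induction medium, eight half-log steps from 100 uM.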

Measured: AC50

Nuclear factor erythroid 2-related factor 2 (Homo sapiens), sequence (Q16236 whole entry, looked up): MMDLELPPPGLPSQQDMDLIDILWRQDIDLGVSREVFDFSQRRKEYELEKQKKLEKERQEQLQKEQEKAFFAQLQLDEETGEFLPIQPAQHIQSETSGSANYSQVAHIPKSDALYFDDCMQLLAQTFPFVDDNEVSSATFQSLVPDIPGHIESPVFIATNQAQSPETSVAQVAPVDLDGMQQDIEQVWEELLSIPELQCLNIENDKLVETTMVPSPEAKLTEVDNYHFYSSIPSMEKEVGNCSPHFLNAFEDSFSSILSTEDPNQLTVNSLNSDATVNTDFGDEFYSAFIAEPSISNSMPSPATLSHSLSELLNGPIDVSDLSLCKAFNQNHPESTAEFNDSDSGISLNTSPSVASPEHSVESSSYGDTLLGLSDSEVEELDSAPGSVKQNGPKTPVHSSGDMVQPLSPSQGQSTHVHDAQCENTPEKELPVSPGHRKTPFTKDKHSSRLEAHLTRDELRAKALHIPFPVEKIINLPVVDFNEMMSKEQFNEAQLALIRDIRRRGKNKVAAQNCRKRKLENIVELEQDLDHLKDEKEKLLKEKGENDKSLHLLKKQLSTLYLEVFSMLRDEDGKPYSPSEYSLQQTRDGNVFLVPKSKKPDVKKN
Signal transducer and activator of transcription 3 (Homo sapiens), sequence (P40763 whole entry, looked up): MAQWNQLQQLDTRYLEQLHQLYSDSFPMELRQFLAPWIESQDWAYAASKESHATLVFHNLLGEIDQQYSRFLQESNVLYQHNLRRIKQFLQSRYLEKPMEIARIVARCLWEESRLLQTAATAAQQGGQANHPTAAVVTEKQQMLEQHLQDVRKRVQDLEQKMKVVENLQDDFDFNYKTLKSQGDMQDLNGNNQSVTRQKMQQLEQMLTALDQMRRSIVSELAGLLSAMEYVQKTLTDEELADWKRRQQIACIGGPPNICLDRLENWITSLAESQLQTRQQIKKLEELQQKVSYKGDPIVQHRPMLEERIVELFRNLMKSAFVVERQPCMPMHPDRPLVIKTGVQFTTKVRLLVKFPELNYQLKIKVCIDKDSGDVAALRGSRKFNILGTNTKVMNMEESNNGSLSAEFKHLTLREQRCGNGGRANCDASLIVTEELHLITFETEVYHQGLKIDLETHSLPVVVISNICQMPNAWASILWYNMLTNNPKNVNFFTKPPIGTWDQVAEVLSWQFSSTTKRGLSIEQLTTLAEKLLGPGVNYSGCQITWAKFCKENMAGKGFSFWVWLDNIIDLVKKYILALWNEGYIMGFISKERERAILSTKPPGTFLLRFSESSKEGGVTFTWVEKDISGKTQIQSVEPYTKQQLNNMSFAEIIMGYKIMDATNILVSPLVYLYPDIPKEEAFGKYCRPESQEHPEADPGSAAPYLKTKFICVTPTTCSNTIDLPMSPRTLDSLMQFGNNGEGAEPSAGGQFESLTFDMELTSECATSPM
Nuclear factor NF-kappa-B p105 subunit (Homo sapiens), sequence (P19838 whole entry, looked up): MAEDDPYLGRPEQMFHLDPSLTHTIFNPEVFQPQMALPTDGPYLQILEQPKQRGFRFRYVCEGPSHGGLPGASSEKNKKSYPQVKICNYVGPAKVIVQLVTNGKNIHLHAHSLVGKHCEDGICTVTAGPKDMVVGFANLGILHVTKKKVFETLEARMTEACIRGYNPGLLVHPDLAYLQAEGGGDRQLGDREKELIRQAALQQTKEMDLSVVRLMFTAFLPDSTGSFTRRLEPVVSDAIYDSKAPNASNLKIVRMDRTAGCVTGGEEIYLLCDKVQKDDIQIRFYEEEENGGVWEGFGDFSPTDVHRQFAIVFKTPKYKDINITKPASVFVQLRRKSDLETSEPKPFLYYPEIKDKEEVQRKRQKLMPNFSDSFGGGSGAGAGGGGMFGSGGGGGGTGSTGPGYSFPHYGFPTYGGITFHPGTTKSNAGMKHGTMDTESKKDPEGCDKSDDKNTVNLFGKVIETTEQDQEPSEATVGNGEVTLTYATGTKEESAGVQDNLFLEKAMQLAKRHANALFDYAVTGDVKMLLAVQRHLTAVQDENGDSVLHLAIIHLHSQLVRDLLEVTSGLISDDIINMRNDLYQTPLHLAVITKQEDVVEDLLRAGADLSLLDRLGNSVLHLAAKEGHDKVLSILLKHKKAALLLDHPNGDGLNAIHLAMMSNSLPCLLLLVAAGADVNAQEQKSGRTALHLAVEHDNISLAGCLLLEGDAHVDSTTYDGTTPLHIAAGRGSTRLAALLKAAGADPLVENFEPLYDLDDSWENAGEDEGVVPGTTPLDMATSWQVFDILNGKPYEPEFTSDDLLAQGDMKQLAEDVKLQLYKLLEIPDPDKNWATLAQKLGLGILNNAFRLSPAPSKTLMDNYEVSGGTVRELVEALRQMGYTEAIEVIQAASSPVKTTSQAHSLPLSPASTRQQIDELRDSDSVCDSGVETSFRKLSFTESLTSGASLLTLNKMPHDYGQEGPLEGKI

O=C1O[C@H]([C@@H](O)CO)C(O)=C1O
not listed: [18] | [19]
inactive: all other assays above

O=C1c2ccccc2C(=O)N1CCc1noc(-c2ccc(CN3CCCCCC3)s2)n1
active: [2] 20.7 µM | [6] 42.2 µM
not listed: [18] | [19]
inactive: all other assays above

CCCCCCCCCC(=O)O
not listed: [19]
inactive: all other assays above

O=C1CCC(C2CCCCC2)CC1
not listed: [12] | [15] | [17] | [18]
inactive: all other assays above

CCOC(=O)O[C@H](C)OC(=O)c1ccc2c(c1)cc(C(=O)NC1CCN(C(C)C)CC1)n2Cc1cc(-c2ccc(Cl)s2)on1
active: [5] 47.2 µM
inactive: all other assays above

Cc1cccc2ccccc12
not listed: [17] | [18] | [19]
inactive: all other assays above

C[C@]12CC[C@@H]3c4ccc(O)cc4CC[C@H]3[C@@H]1CCC2=O
active: [8] 33.3 µM
not listed: [1] | [19]
inactive: all other assays above

O=C(O)Cc1cc(I)c(Oc2ccc(O)c(I)c2)c(I)c1
inactive: [3] | [5] | [18] | [7] | [10] | [12] | [13]
active: [1] 88.5 µM | [2] 65.7 µM | [4] 81 µM | [6] 0.558 µM | [8] 78.8 µM | [9] 0.00367 µM | [11] 85.6 µM | [14] 82.7 µM | [15] 79.5 µM | [16] 85.3 µM | [17] 79.5 µM

COc1cc(C(=O)NC2CCN(C)CC2)ccc1Nc1ncc2c(n1)N(C1CCCC1)CC(F)(F)C(=O)N2C
inactive: [3] | [6] | [10] | [16]
active: [1] 4.65 µM | [2] 14 µM | [4] 26.3 µM | [5] 4.65 µM | [19] 11.7 µM | [7] 12 µM | [8] 5.56 µM | [9] 22.2 µM | [11] 25.4 µM | [12] 12.7 µM | [13] 27.3 µM | [14] 7.47 µM | [15] 11.6 µM | [17] 3.64 µM

O=C(Nc1ccc(Cl)cc1)Nc1ccc(Cl)c(Cl)c1
active: [1] 15.1 µM | [2] 12.7 µM | [4] 27.6 µM | [5] 28.1 µM | [6] 21.8 µM | [19] 12.2 µM | [18] 21.3 µM | [7] 22.2 µM | [8] 17.4 µM | [9] 27 µM | [10] 17.8 µM | [12] 13.2 µM | [13] 14.2 µM | [14] 18.7 µM | [15] 22.7 µM | [16] 25.5 µM
inactive: [3] | [11]

Cc1cc(F)ccc1-c1cc(N2CC[C@@H](O)[C@H]2CO)ncc1N(C)C(=O)C(C)(C)c1cc(C(F)(F)F)cc(C(F)(F)F)c1
inactive: [5] | [6] | [9] | [13]
active: [1] 18.6 µM | [2] 48.8 µM | [3] 9.28 µM | [4] 68.7 µM | [18] 21.5 µM | [7] 66.4 µM | [8] 20.7 µM | [10] 79.8 µM | [11] 11.5 µM | [12] 75.1 µM | [14] 12.9 µM | [15] 24.7 µM | [16] 23.6 µM

O=c1c(-c2ccc(O)cc2)coc2cc(O)cc(O)c12
not listed: [17] | [19]
inactive: all other assays above

CCCCCc1ccc(N)cc1
not listed: [17] | [18] | [19]
inactive: all other assays above
